Reference: PubChem BioAssay (NCI)
About 83,000 compounds went through this panel and 20% of them were active in at least one assay; those are over-represented in the sample as a whole.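 Results are percent growth after 48 hours of single-concentration exposure. 100 means growth as in untreated cells, lower positive values show inhibition; negative values down to -100 show cell death.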 Unmarked numbers belong to inactive results. Active and inactive are the calls of the source. How the source made its calls: active means growth percent below 10; inactive means the rest.

These compounds were tested on MDA-MB-468 breast (assay: NCI-60 one-dose screen, 48 h (100 = growth as untreated, 0 = no growth, -100 = all killed)). Conditions: 10 µM unless noted.

Row | Compound | growth
1 | CC#CC(=O)N1CCC[C@H]1c1nc(-c2ccc(C(=O)Nc3ccccn3)cc2)c2c(N)nccn12 | 59.6%
2 | O=C1c2cc3c(cc2-c2c1c1ccc(F)cc1c(=O)n2CCCN1CCOCC1)OCO3 | 18.5%
3 | CC(C)(C)n1cc(-c2ccnc(NCCCNS(=O)(=O)c3ccc(Cl)cc3)c2)c(-c2cccc(F)c2)n1 | 48.4%
4 | COc1cc(-c2cc(-c3nc4ccccc4[nH]3)[nH]n2)cc(OC)c1OC | 14.7%
5 | COc1cc(OC)cc(C2CC(=O)Nc3c2c(C)nn3-c2nc3ccccc3[nH]2)c1 (stereo not given) | 46.6%
6 | CC(C)(C)[Si](C)(C)OC1[C@@H](CNC(=O)NC(=O)CCl)O[C@@H](n2cnc3c(N)ncnc32)[C@H]1O[Si](C)(C)C(C)(C)C (stereo not given in full) | -2.45% (active)
7 | COc1cc(C2NC(=O)C(C#N)=C(Nc3cccc(C)c3)S2)ccc1O (stereo not given) | 96.6%
8 | CC(=O)OC[C@]12CC[C@H]3[C@@H](C[C@H]4O[C@]45CC=CC(=O)[C@]35C)[C@]1(O)CC[C@@]2(O)[C@@](C)(O)C1CC(C)=C(C)C(=O)O1 (stereo not given in full) | -52.8% (active)
9 | CC(NNC(C)c1ccccc1)c1ccccc1 (stereo not given) | 104%
10 | CC1CC(C)/C(=N/NC(N)=O)C(C(O)CC2CCC(=O)NC2=O)C1 (stereo not given) | 46.9%
11 | COc1cc2c(cc1-c1c(C)noc1C)ncc1nc(CN3CCOCC3)n([C@H](C)COC(F)F)c12 | 29.6%
12 | O=C1/C(=C/C2=Cc3ccccc3OC2)SC(=S)N1c1ccc(F)cc1 | 112%
13 | OC(CSc1ccccc1)CN1CCN(c2ccc(Cl)cc2)CC1 (stereo not given) | 86.7%
14 | Cn1ccnc1C(=O)/C=C/c1ccc(C(=O)Nc2ccc(S(F)(F)(F)(F)F)cc2)cc1 | 14.5%
15 | CCC(CC)N1C(=O)/C(=c2\sc3n(c2=O)C2C(NN=3)N(CC)C(=O)N2CC)c2ccccc21 (stereo not given) | 42.8%
16 | CCN(CC)CCOc1nc2cc(OC)c(OC)cc2c2c1-c1ccc(OC)cc1C2=O | 84%
17 | O=C(O)C(Cc1ccccc1)C(=O)O | 82.4%
18 | COc1ccccc1/C=C/C(=O)CCC(=O)O | 124%
19 | C=C1CC2(OC1=O)C(=O)N(CCCN1C(=O)C3(CC(=C)C(=O)O3)c3ccccc31)c1ccccc12 (stereo not given) | -34% (active)
20 | COc1ccc(-n2nc3c(c2-c2ccc(OC)c(OC)c2)-c2oncc2CC3)cc1 | 90.1%

Row | Compound | growth
21 | Cc1ccc2c(c1)=C/C(=C\c1cc(-c3ccccc3)oc1O)C(=O)N=2 | 109%
22 | O=c1cc(C2NNC(=S)N2)c2ccc3ccccc3c2o1 (stereo not given) | 128%
23 | CC1=C/C(=C(\c2ccc(N(C)C)cc2)c2ccc([N+](C)(C)C)cc2)C=CC1=[N+](C)C | 70.6%
24 | COc1cccc(C2=NN3C(C2)c2ccccc2OC3c2ccc(/C=C3\SC(=O)NC3=O)cc2)c1 (stereo not given) | 102%
25 | O=[N+]([O-])c1ccc(NC(=S)N/N=C/c2cc3ccccc3n3nnnc23)cc1 | 61.7%
26 | COc1cc(C2CC(c3cccc(Nc4ccncc4)c3)=NN2c2cc(Cl)cc(Cl)c2)cc(OC)c1OC (stereo not given) | -11.9% (active)
27 | Oc1ccc(/C=N/Nc2nnc(N/N=C/c3ccc(O)cc3O)c3ccccc23)c(O)c1 | -47.3% (active)
28 | CN1C(=O)CNC(=O)[C@H](NC(=O)c2nc3ccccc3cc2O)CSSC[C@H]1C(=O)NCCCc1nc2ccccc2cc1O | 22.3%
29 | N=C(N)c1ccc(-c2ccc(-c3ccc(Cl)cc3Cl)o2)nc1 | -33.8% (active)
30 | CC1(C)C=CC[C@]2(C)[C@H]3CC[C@@H]4[C@H]5[C@H](C(=O)/C=C/c6cccnc6)CC[C@]5(CO)CC[C@@]4(C)[C@]3(C)CC[C@@H]12 | -60.7% (active)
31 | C#Cc1cccc(Oc2ccc(NC(=O)CCl)cc2)c1 | -7.9% [8.25 µM] (active)
32 | Oc1c(CN2CCCC2)cc(CSCc2ccccc2)c2cccnc12 | -33.1% (active)
33 | O=C(Cn1ccc(=O)[nH]c1=O)c1ccc([N+](=O)[O-])o1 | 44.4%
34 | CC1(C)CC[C@]23CC[C@]4(C)[C@H](CC[C@@H]5[C@@]6(C)C/C(=C/c7ccncc7)C(=O)C(C)(C)[C@@H]6CC[C@]54C)[C@H]2[C@H]1OC3=O | 58.8% [100 µM]
35 | CN1CCN(Cc2ccc(NC(=O)c3nc4ccc5[nH]ncc5c4c4c3CCC4)cc2C(F)(F)F)CC1 | -59.2% (active)
36 | COc1ccc(-n2cc(-c3ccccc3)c3c(SCC(=O)N/N=C/c4ccc([N+](=O)[O-])cc4)ncnc32)cc1 | 98%
37 | CCOc1c(OC)cc2c(c1O)C(=O)N[C@@H]1[C@@H](O)[C@@H](O)[C@H](O)C[C@@H]21 | 94.9%
38 | COc1cccc2c1C(=O)c1c(O)c3c(c(O)c1C2=O)C[C@@](O)(/C(C)=N/NC(=O)c1ccc(Cl)cc1)C[C@@H]3OC1CC(N)C(O)C(C)O1 (stereo not given in full) | -65.1% (active)
39 | Nc1nc2ccc(-c3nc4ccc5[nH]ncc5c4c4c3CCCC4)cc2s1 | 112%
40 | CCC(C)C1NC(=O)c2nc(oc2-c2ccccc2)-c2csc(n2)-c2csc(n2)-c2nc(oc2C)-c2coc(n2)CNC(=O)C(C(C)CC)NC1=O (stereo not given) | -76.9% (active)
